The results in this text go back to PubChem BioAssay (NCATS).

Assay [1] in a line: qHTS Assay for Identifying Gametocytocidal Compounds (AID 743244).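 Note: actives lower the fluorescent signal which means gametocytes are killed.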 Particulars: P. falciparum 3D7 stage III-V gametocytes, alamarBlue, 72 h; max response: hits give low values. Summed up: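 P. falciparum 3D7 stage III–V gametocytes (20,000 cells/well) were exposed to compounds for 72 h at 37 °C, 5% CO2. AlamarBlue was then added for 24 h; decreased resorufin fluorescence (Ex 525/Em 598 nm) indicated loss of viability.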

Assay [2] can be described thus: qHTS assay for cell viability of HEK293 cells (AID 743288). Note: nearly all actives have a fitted effect of over 50% in size. As to conditions: ATP luminescence (CellTiter-Glo), 18 h; max response: hits give low values. A digest of the protocol:
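Total intracellular ATP, measured with a luciferase-coupled reagent, indicates the number of viable HEK293 cells. Exposure to test chemicals lasts 18 h at 37 C in 1,536-well format at 2,000 cells/well.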
For orientation: In qHTS, concentration-response curves come from the screen itself.

The nature of assay [3]: qHTS assay for cell viability of the p53RE-bla HCT-116 cell line (AID 743292). Note: nearly all actives have a fitted effect of over 55% in size. A digest of the protocol:
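ATP-based luminescence, 16 h compound exposure at 37 C, p53RE-bla HCT-116 cells at 4,000/well.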

SMILES strings stand for the structures. Several values for one entry are separate records, joined by “and”; a condition that tells them apart may be missing. Equal entries are not always repeated. Records with an inconclusive call do not appear. Values without a mark were called inactive. Activity calls are given as the source filed them. Calls come from the whole dose curve; as a rule, active = well fitted curve in the direction sought with a large enough effect; inconclusive = small, poorly fitted or top-dose-only effect, or another doubt; inactive = no such curve, though single readings can be large; an effect the other way counts as inactive or inconclusive.
% is set by controls: 0 for no effect and ±100 for the full control effect.

In the case of `CCCCC(CC)COS(=O)(=O)O` (stereo not drawn), the figures for the max response in assay [1] and in assay [2] were -3.23% and 8.79%, respectively. The compound was classed as inactive in assay [3].
The corresponding values for `CC/C=C\C/C=C\C/C=C\CCCCCCCC(=O)O` are 13.1%, -4.87% and “inactive”.
For the compound `O=C1CCC(=O)N1CO`, the max response in assay [1] was -5.34%.
As for `CCOC(C)OCC`, the figures for the max response in assay [1] and in assay [2] were 16.8% and 7.3%, respectively. Further, in assay [3], the outcome was inactive.
Consider `CC(C)CCC[C@@H](C)[C@H]1CC[C@H]2[C@@H]3CC=C4C[C@@H](O)CC[C@]4(C)[C@H]3CC[C@]12C`, for which the figures for the max response in assay [1] and in assay [2] were -0.629% and -8.56%, respectively. In addition, the result in assay [3] was inactive.
On to `CCCCCCCCCCCCCCCCCCCCCC(=O)Nc1ccn([C@@H]2O[C@H](CO)[C@@H](O)[C@@H]2O)c(=O)n1`, for which, in assay [1], the max response was -10.3%.
Regarding `CCCCO`, the max response in assay [1] is 4.7%; in assay [2] it was 11.1% and -7.83%. Besides, the outcome in assay [3] was inactive.
`CCCCCCCCCCCCCCCCCC(=O)OC[C@@H](O)[C@H]1OC[C@H](O)[C@H]1O`: the max response in assay [1] is -8.87%; in assay [2] it was -11.8%. For the same compound, in assay [3], the outcome was inactive.
Regarding `[O-][N+](=Nc1ccccc1)c1ccccc1`, the max response in assay [1] is 18.6%; in assay [2], -0.626%. The compound was called inactive in assay [3].
In the same order, the values of `OCl` are 13.5%, -19.9% and “inactive”.
`O=C(/C=C/c1cccc(F)c1)NC1CC1`: the max response in assay [1] was -1.6%.
The same measure, in the same setting: under `CC(=O)Nc1c(I)c(C(=O)O)c(I)c(N(C)C(C)=O)c1I` stands -0.708%; under `CC(C)CCC[C@@H](C)[C@H]1CC(=O)C2=C3CC[C@H]4C[C@@H](O)CC[C@]4(C)[C@H]3CC[C@@]21C`, 5.28%; under `C[C@]12CCC(=O)C[C@@H]1CC[C@@H]1[C@@H]2CC[C@]2(C)C=CC[C@@H]12`, -3.12%.
Consider `NC(N)=O`, for which the max response was 2.55% in assay [1] and 0.964% in assay [2]. The result in assay [3] was inactive.
Turning to `O=C(O[C@H]1CN2CCC1CC2)N1CCc2ccccc2[C@@H]1c1ccccc1`, the max response in assay [1] is 5.85%.
The same measure, in the same setting: the figure for `NC(=O)C1c2ccccc2CCc2ccccc21` is -4.56%.
As to `Cc1ccc(S(=O)(=O)O)cc1C`, the max response in assay [1] is 1.6%; in assay [2] it was 0.0836%. Also, in assay [3], the compound was classed as inactive.
The corresponding values for `O.O.O.O.O.O.O.O=S(=O)([O-])[O-].[Co+2]` are 0.797%, 1.41% and “inactive”.
For `ClC(Cl)Cl`, the max response in assay [1] was 9.6%; in assay [2], -2%. Further, in assay [3], the outcome was inactive.
In the same order, the values of `N[C@@H](Cc1cc(I)c(Oc2ccc(O)c(I)c2)c(I)c1)C(=O)O` are 3.17%, -8.83% and “inactive”.
With `COC(=O)c1ccccc1O`, the max response in assay [1] is 3.79%; in assay [2] it was -4.62% and -2.27%. Besides, the outcome in assay [3] was inactive.
`C=CC(C)(O)CC/C=C(\C)CCC=C(C)C` (stereo not drawn): the max response was -0.0803% in assay [1] and -7.81% in assay [2]. Also, the call in assay [3] was inactive.
